The campaign covered roughly 310,000 compounds. About 18,000 (5.8%) were called active. About 22% were inconclusive and are not listed. The call rests on the fitted dose curve; in most records, active means well fitted inhibition curve with a large enough effect; inconclusive means small, poorly fitted or top-dose-only effect, or another doubt; inactive means no such curve, though single readings can be large or run the other way. The entries come from a sample that favours actives as a whole.
On the % scale 0 is the no-effect control and ±100 the full control effect; potency means the concentration at half of the fitted maximal effect.

The assay in a line: Primary qHTS for delayed death inhibitors of the malarial parasite plastid, 48 hour incubation. Particulars: P. falciparum luciferase growth in erythrocytes; series mostly up to 28.7 µM; activity change, negative = inhibition: at the top concentration. In a few lines:
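In quantitative HTS format, infected erythrocytes bearing luciferase-reporter parasites were treated for a single generation at 37 C. Luminescence after adding detection reagent served as the growth measure.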
`COc1cc(C(c2c(NC(=O)c3ccco3)sc(C)c2C)N2CCOCC2)cc(OC)c1OC` (stereo not given): the Potency was 10.4 µM (active). `O=C(NCc1cccc(C(F)(F)F)c1)c1cccc(S(=O)(=O)N2CCN(Cc3ccccc3)CC2)c1`: the “activity change, negative = inhibition” value was 21.4% (inactive). On the same count and under the same terms, as for `COc1ccc(Nc2nc(Cl)nc(NCc3ccco3)n2)cc1`, the figure is -11.9% (inactive). The same measure, in the same setting: for `COc1ccccc1NC(=O)CSc1nnc(CNC(=O)c2ccccc2F)o1` the value was 19.9% (inactive). For the compound `COc1ccc(-n2c(C)cc(C(=O)CN3C(=O)NC4(CCc5ccccc54)C3=O)c2C)cc1` (stereo not given), the Potency is 4.15 µM (active).

As to `COc1ccc(F)cc1C(=O)COC(=O)c1n[nH]c(=O)c2ccccc12`, the “activity change, negative = inhibition” value is -8.28% (inactive). For the compound `O=C(NCCC1CCCCN1S(=O)(=O)c1cccs1)C(=O)Nc1ccc(F)cc1F` (stereo not given), the “activity change, negative = inhibition” value was 5.8% (inactive).

For the compound `CN(C(=O)COc1ccccc1)c1nnc(-c2ccncc2)s1`, the “activity change, negative = inhibition” value was 10.5% (inactive).

Regarding `O=S(=O)(O)c1nc2ccccc2n1Cc1ccc(Cl)cc1Cl`, the “activity change, negative = inhibition” value was 11.4% (inactive). Same read-out and setting: as for `COc1ccc(C(=O)N2CCN(c3ccc(C(C)=O)cc3F)CC2)cc1S(=O)(=O)NC1CC1`, the figure is 17.8% (inactive). The same measure, in the same setting: for `COc1cccc(CN(C)CC(=O)Nc2sc3c(c2C#N)CCC3)c1` the value was -7.19% (inactive); for `Cn1nc(C(F)(F)F)c2cc(C(=O)N3CCOCC3)sc21`, 12.5% (inactive); for `Cc1nnc(NC(=O)c2ccc3nccnc3c2)s1`, 43% (inactive). On the same count and under the same terms, for `CCNC(=O)N1CCN(S(=O)(=O)c2ccc3c(c2)OCCCO3)CC1` the value was 1.67% (inactive); for `O=C(Cn1cnc2ccccc2c1=O)Nc1cccc(S(=O)(=O)N2CCCCC2)c1`, -10.9% (inactive).

As for `CCCC(=O)Nc1nnc(-c2ccccc2)o1`, the “activity change, negative = inhibition” value was 17.9% (inactive). With `CCn1cc(CN2CCC(C(=O)Nc3cccc(-c4cccc(Cl)c4)c3)CC2)cn1`, the “activity change, negative = inhibition” value was -76.4% (inactive). For the compound `CCN(C(=O)COC(=O)c1cc(S(=O)(=O)N2CCc3ccccc32)ccc1OC)C1CCS(=O)(=O)C1` (stereo not given), the “activity change, negative = inhibition” value was -11.5% (inactive). For the compound `COc1ccc(C(=O)Nc2ccccc2C(=O)N2CCN(c3ccccc3)CC2)cc1`, the “activity change, negative = inhibition” value is -16.5% (inactive). With `CC(C)NC(=S)NN=C1CCCCCCCCCCC1`, the Potency is 11.7 µM (active). `Cn1cccc1C(=O)NNC(=O)COc1ccc(Br)cc1`: the “activity change, negative = inhibition” value is 4.6% (inactive). Still for that read-out and setting: as for `O=C1NC(c2ccccc2)Oc2ccccc21` (stereo not given), the figure is -9% (inactive); as for `CC(Oc1ccc(F)cc1)C(=O)N1CCN(c2ncccn2)CC1` (stereo not given), 4.64% (inactive); as for `O=C(Cc1ccc([N+](=O)[O-])cc1)Nc1ccc(C(=O)N2CCOCC2)cc1`, 13.9% (inactive). Same read-out and setting: for `COc1ccc(N(CC(=O)NCc2ccc(F)cc2)C(=O)CCC(=O)Nc2nccs2)cc1` the value was 9.32% (inactive). Regarding `O=C(OCC(=O)N1CCCCCC1)c1cnc(Cl)c(Cl)c1`, the “activity change, negative = inhibition” value was -3.82% (inactive). In the case of `Cc1nnc(SCc2ccc(C(=O)c3ccc(Cl)cc3)o2)n1-c1ccccc1`, the Potency is 14.7 µM (active). For `O=C(CCCCn1c(=O)[nH]c2ccccc2c1=O)NCc1ccc2c(c1)OCO2`, the “activity change, negative = inhibition” value was -14.5% (inactive). Same read-out and setting: for `Cn1c(=O)c2c(nc(NCCNC(=O)c3ccco3)n2Cc2ccccc2F)n(C)c1=O` the value was -25.8% (inactive). Turning to `COc1cccc(/C(C)=N/Nc2ncc(Cl)cc2Cl)c1`, the “activity change, negative = inhibition” value is 113% (inactive). `Cc1ccc(C)c(-c2nnc(NC(=O)CS(=O)(=O)c3ccccc3)o2)c1`: the Potency was 13.1 µM (active). In the case of `Cc1c(CCOC(=O)c2cc([N+](=O)[O-])ccc2Cl)sc[n+]1CCCCS(=O)(=O)[O-]`, the “activity change, negative = inhibition” value is 3.97% (inactive). On the same count and under the same terms, for `CCN1C(=O)/C(=c2\s/c(=C3\Sc4ccccc4N3C)c(=O)n2C)N(C)C1=S` the value was 19.1% (inactive); for `CSc1nnc2ccc(-c3ccc(C)cc3)nn12`, 30.7% (inactive); for `C=CCSc1ccc(S(=O)(=O)N2CCN(C)CC2)cn1`, 4.46% (inactive).

With `Cc1ccc2c(c1)C1CN(C)CCC1N2C(=S)Nc1ccc(OC(F)F)cc1` (stereo not given), the “activity change, negative = inhibition” value was 2.27% (inactive).

For `CC1(C)CC(N2CCN(C(c3ccccc3)c3ccccc3)CC2)=CC(=[N+]2CCCCC2)C1`, the Potency is 0.415 µM (active). On to `Cc1ccccc1NC(=O)c1ccccc1NS(=O)(=O)c1cccc2cccnc12`, for which the “activity change, negative = inhibition” value was -13.1% (inactive). Regarding `O=C(N/C(=C\c1ccc(O)cc1)C(=O)N1CCCCC1)c1ccccc1`, the “activity change, negative = inhibition” value was 31.2% (inactive). Take `O=C(NCc1ccccc1)c1onc(CSc2nc3ccccc3[nH]2)c1C(=O)NCc1ccccc1`: the Potency was 1.17 µM (active). With `O=C(NCCCN1CCCC1=O)C(=O)NCC1OCCN1S(=O)(=O)c1ccc(Br)cc1` (stereo not given), the “activity change, negative = inhibition” value is -17.4% (inactive). For the compound `O=c1c2ccccc2oc2nc(C3CCCCC3)n(Cc3ccco3)c(=O)c12`, the Potency was 13.1 µM (active).

For the compound `Cc1cc(C)cc(OCC(=O)OCC(=O)NC2CCCC2)c1`, the “activity change, negative = inhibition” value is 54.4% (inactive).

In the case of `O=C(CN1C(=O)NC2(CCCCC2)C1=O)NCCc1c[nH]c2ccccc12`, the “activity change, negative = inhibition” value is -11% (inactive). On the same count and under the same terms, as for `O=C(N/N=C/c1ccoc1)c1ccc(Cl)cc1Cl`, the figure is 5.69% (inactive). The same measure, in the same setting: for `CCCCn1c(CCCNC(=O)CC)nc2ccccc21` the value was 20.9% (inactive).

`COc1ccc2oc(=O)cc(CN3CCOCC3)c2c1`: the “activity change, negative = inhibition” value was -29% (inactive). Regarding `CN1CCN(S(=O)(=O)c2cccc(C(=O)N3CCc4ccccc43)c2)CC1`, the “activity change, negative = inhibition” value was 7.8% (inactive). On the same count and under the same terms, as for `CCN(CC)C(=O)c1nc[nH]c1C(=O)N(C)Cc1ccccc1`, the figure is 51.8% (inactive); as for `COc1cccc(-c2ccc(SCC(=O)N3CCN(c4ccccc4)CC3)nn2)c1`, -4.56% (inactive).

The values are drawn from PubChem BioAssay AID504832 (National Center for Advancing Translational Sciences (NCATS), 2011).
